Compound activity deposited in PubChem BioAssay by several laboratories.
CYP2C19 inh – inhibitors of human CYP2C19; CYP2C19 Supersomes, luciferin-H EGE luminescence, 30 min; inhibition, % at 5 µM; 96,000 tested, 21% active;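 active = CYP2C19 inhibition above a set limit at 5 µM in the primary screen, cut at about 50% in these data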;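 note: plate controls were negative control wells for no effect and 2.5 mM tranylcypromine positive control for full effect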
CYP2C9 inhib – blocks human cytochrome P450 2C9; P11712; CYP2C9 Supersomes, luciferin-H conversion, luminescence; inhibition, % at 5 µM; 96,000 tested, 20% active; AID 777;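 active = blocking of liver enzyme CYP2C9 beyond about 50% at 5 µM, limit read from the data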
Target sequence (P11712 whole entry, looked up): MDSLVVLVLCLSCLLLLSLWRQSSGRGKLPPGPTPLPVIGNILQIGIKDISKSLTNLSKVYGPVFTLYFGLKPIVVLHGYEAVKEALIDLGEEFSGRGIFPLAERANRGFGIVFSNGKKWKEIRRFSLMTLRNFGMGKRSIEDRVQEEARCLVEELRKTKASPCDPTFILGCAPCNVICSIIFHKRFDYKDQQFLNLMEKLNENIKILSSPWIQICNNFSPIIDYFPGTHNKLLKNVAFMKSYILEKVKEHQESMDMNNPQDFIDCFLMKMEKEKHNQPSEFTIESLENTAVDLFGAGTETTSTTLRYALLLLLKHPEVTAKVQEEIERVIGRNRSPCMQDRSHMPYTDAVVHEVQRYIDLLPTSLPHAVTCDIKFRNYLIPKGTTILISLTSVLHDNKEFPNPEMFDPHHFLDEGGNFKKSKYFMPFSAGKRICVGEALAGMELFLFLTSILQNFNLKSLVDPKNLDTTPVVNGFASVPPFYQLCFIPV
CYP2C19 activ – activators of human cytochrome P450 2C19. recombinant CYP2C19, luciferin-H EGE luminescence; active compounds read high; 0 = fully inhibited enzyme, 1 = untreated enzyme. activation factor at 5 µM. 96,000 tested, under 10 active. AID 1025;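 active = activation factor of at least 2 at 5 µM in the primary screen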;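 note: 0 = wells with 2.5 mM tranylcypromine and 1 = vehicle-only wells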
CYP2C9 act – CYP2C9 (human) activation; P11712; recombinant CYP2C9, luciferin-H conversion, luminescence; active compounds read high; factor 1 = untreated enzyme, 0 = blocked; activation factor at 5 µM; 96,000 tested, 1.4% active;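 active = activation factor of 2 or more for CYP2C9 at a 5 µM dose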;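 note: 0 = sulfaphenazole-blocked wells and 1 = vehicle-only wells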
EphB4 ephrin blk – blocks human EphB4 binding to ephrin-B2; EphB4 LBD / TNYL-RAW-Alexa532 peptide, fluorescence polarization; AID 720; 97,000 tested, 0.15% active; inhibition, % at 7 µM;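 active = inhibition above the screen-wide mean inhibition plus 3 SD, cut at about 15% in these data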;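 note: 0% = DMSO wells and 100% = excess unlabeled TNYL-RAW peptide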
* marks the source's active call; other numbers are inactive results. An excerpt weighted towards active compounds, which were near 27% of everything screened.

For CCOc1cc(N2CCOCC2)c(OCC)cc1NC(=O)C1CCCC1 the results were CYP2C19 inh -9, CYP2C9 inhib 0, CYP2C19 activ 1.1, CYP2C9 act 1 and EphB4 ephrin blk -1.
`CCCc1ccc(OCCNC(C)=O)cc1` gave EphB4 ephrin blk 2.
COc1ccc(C2N(c3cccc(Cl)c3)C(=O)C3CCCN32)cc1 (stereo not drawn) was read as CYP2C19 inh 47, CYP2C9 inhib 66*, CYP2C19 activ 0.5, CYP2C9 act 0.3 and EphB4 ephrin blk 4.
For CSc1nnc(C)c(/C=C/Nc2ccc(Cl)cc2)n1 the results were CYP2C19 inh 30, CYP2C9 inhib 57*, CYP2C19 activ 0.7, CYP2C9 act 0.4 and EphB4 ephrin blk -2.
CSc1ccccc1NC(=O)c1ccccc1N(Cc1ccccc1)S(C)(=O)=O was read as CYP2C19 inh 43, CYP2C9 inhib 59*, CYP2C19 activ 0.6, CYP2C9 act 0.4 and EphB4 ephrin blk 9.
`Cc1cc(Cl)ccc1OCCCC(=O)N1CCCCC1` gave CYP2C19 inh 97*, CYP2C9 inhib -26, CYP2C19 activ 0, CYP2C9 act 1.3 and EphB4 ephrin blk 4.
`CCCCC1(C)NC(=O)N(CC(=O)Nc2ccc(S(=O)(=O)N3CCOCC3)cc2)C1=O` (stereo not drawn) gave CYP2C19 inh 6, CYP2C9 inhib 10, CYP2C19 activ 0.9, CYP2C9 act 0.9 and EphB4 ephrin blk -6.
Screening O=C1c2ccccc2C(=O)N1CCc1ccccn1 returned CYP2C19 inh 84*, CYP2C9 inhib 10, CYP2C19 activ 0.2, CYP2C9 act 0.9 and EphB4 ephrin blk 3.
Screening COc1cccc(N2C(=O)C3CC=C(Cl)CC3C2=O)c1 (stereo not drawn) returned CYP2C19 inh 18, CYP2C9 inhib -6, CYP2C19 activ 0.8, CYP2C9 act 1.1 and EphB4 ephrin blk -2.
COc1cc(Br)cc2cc(C(=O)NCC3CCCO3)c(=O)oc12 (stereo not drawn) was read as CYP2C19 inh 1, CYP2C9 inhib -49, CYP2C19 activ 1, CYP2C9 act 1.5 and EphB4 ephrin blk 2.
Screening C=CCn1c(=O)c2ccccc2n2c(SC(C)C(=O)Nc3nc(-c4ccccc4)cs3)nnc12 (stereo not drawn) returned EphB4 ephrin blk -4.
`Cc1cccc(/C(N)=N/OC(=O)N2c3ccccc3Sc3ccccc32)c1` gave CYP2C19 inh 27, CYP2C9 inhib 54*, CYP2C19 activ 0.7, CYP2C9 act 0.5 and EphB4 ephrin blk 1.
`COC(=O)c1cc(NC(=O)c2ccc(Cn3cc(Cl)cn3)o2)cc(C(=O)OC)c1` gave CYP2C19 inh 77*, CYP2C9 inhib 89*, CYP2C19 activ 0.2, CYP2C9 act 0.1 and EphB4 ephrin blk 0.
For COc1cc(C(=O)Nc2ccc3c(c2)OCCO3)ccc1OC(F)F the results were CYP2C19 inh 88*, CYP2C9 inhib -81, CYP2C19 activ 0.1 and CYP2C9 act 1.8.
`Cc1cc(N2CCCCC2)nc(SCc2ccc(C#N)cc2)n1` gave CYP2C19 inh 49, CYP2C9 inhib 63*, CYP2C19 activ 0.5, CYP2C9 act 0.4 and EphB4 ephrin blk -1.
`COc1cccc(/C=N/Nc2nc(Nc3ccccc3)nc(-n3nc(C)cc3C)n2)c1O` gave CYP2C19 inh 68*, CYP2C9 inhib 79*, CYP2C19 activ 0.3, CYP2C9 act 0.2 and EphB4 ephrin blk 0.
Screening COC(=O)c1cc2occc2n1CC(=O)Nc1cc(OC)cc(OC)c1 returned CYP2C19 inh -5, CYP2C9 inhib 7, CYP2C19 activ 1, CYP2C9 act 0.9 and EphB4 ephrin blk 11.
`CCOC(=O)C1=C(c2ccccc2)NC(SC)=C(C#N)C1c1ccco1` (stereo not drawn) gave CYP2C19 inh 45, CYP2C9 inhib 78*, CYP2C19 activ 0.6, CYP2C9 act 0.2 and EphB4 ephrin blk 0.
For CS(=O)(=O)c1ccc(Cl)c(NC(=O)C2CC(=O)N(Cc3ccccc3)C2)c1 (stereo not drawn) the results were CYP2C19 inh 29, CYP2C9 inhib 68*, CYP2C19 activ 0.7, CYP2C9 act 0.3 and EphB4 ephrin blk -3.
Screening COc1ccc(C)cc1S(=O)(=O)Nc1cccc(SC)c1 returned CYP2C19 inh 21, CYP2C9 inhib 22, CYP2C19 activ 0.8, CYP2C9 act 0.8 and EphB4 ephrin blk 1.
Cc1ccc(C(=O)Cn2ncsc2=N)cc1 was read as CYP2C19 inh 4, CYP2C9 inhib -8, CYP2C19 activ 1, CYP2C9 act 1.1 and EphB4 ephrin blk 2.
CC(C)(C)c1nnc2sc(SC/C(O)=C(\C#N)c3nc4ccccc4[nH]3)nn2c1=O was read as CYP2C19 inh 68*, CYP2C9 inhib 43, CYP2C19 activ 0.3, CYP2C9 act 0.6 and EphB4 ephrin blk 0.
Screening CCOc1ccccc1NC(=O)C1=C(C)NC(=O)NC1c1cccc(OC)c1OC (stereo not drawn) returned CYP2C19 inh 20, CYP2C9 inhib 12, CYP2C19 activ 0.8, CYP2C9 act 0.9 and EphB4 ephrin blk 1.
CCn1c(SCc2nc3ccccc3[nH]2)nnc1-c1ccccc1OC was read as CYP2C19 inh 100*, CYP2C9 inhib 70*, CYP2C19 activ 0, CYP2C9 act 0.3 and EphB4 ephrin blk 0.
`O=C(O)c1cc(-c2ccccc2)n(-c2ccccc2C(=O)O)n1` gave CYP2C19 inh 1, CYP2C9 inhib -12, CYP2C19 activ 1, CYP2C9 act 1.1 and EphB4 ephrin blk 8.
For COc1ccccc1C(=O)Nc1ccccc1N1CCN(S(C)(=O)=O)CC1 the results were CYP2C19 inh 69*, CYP2C9 inhib 74*, CYP2C19 activ 0.3, CYP2C9 act 0.3 and EphB4 ephrin blk 2.
COc1ccc(C2N(c3ccc(Cl)cc3)C(=O)C3CCCN32)cc1 (stereo not drawn) was read as CYP2C19 inh 52*, CYP2C9 inhib 45, CYP2C19 activ 0.5, CYP2C9 act 0.6 and EphB4 ephrin blk 4.
CC(C)Cc1cc(C(=O)Nc2ccc(F)cc2F)no1 was read as CYP2C19 inh 20, CYP2C9 inhib -76, CYP2C19 activ 0.8 and CYP2C9 act 1.8.
`Cc1cc2cc(CNC(=O)c3ccc4c(c3)OCO4)ccc2n1C` gave CYP2C19 inh 72*, CYP2C9 inhib -9, CYP2C19 activ 0.3 and CYP2C9 act 1.1.
Screening Nc1cc(N)nc(SCC(=O)N2CCCCC2)n1 returned CYP2C19 inh 14, CYP2C9 inhib 52*, CYP2C19 activ 0.9, CYP2C9 act 0.5 and EphB4 ephrin blk 5.
For COc1ccc(C)cc1-n1nnnc1SC/C(O)=C(\C#N)c1nc2ccccc2[nH]1 the results were CYP2C19 inh 14, CYP2C9 inhib 38, CYP2C19 activ 0.9, CYP2C9 act 0.6 and EphB4 ephrin blk 12.
COc1ccc(Cn2c(-c3ccco3)nc3oc4cc(OC)ccc4c(=O)c3c2=O)cc1 was read as CYP2C19 inh 4, CYP2C9 inhib 12, CYP2C19 activ 1, CYP2C9 act 0.9 and EphB4 ephrin blk 6.
Screening O=C(Nc1ccccn1)C1(c2ccccc2)CCCC1 returned CYP2C19 inh 81*, CYP2C9 inhib 59*, CYP2C19 activ 0.2, CYP2C9 act 0.4 and EphB4 ephrin blk -10.
For O=C(CSc1nnc(CNc2ccc(F)cc2)o1)N1CCN(C(=O)c2ccco2)CC1 the results were CYP2C19 inh 12, CYP2C9 inhib 24, CYP2C19 activ 0.9, CYP2C9 act 0.8 and EphB4 ephrin blk -9.
